Screening data as filed in PubChem.
FLuc inh: inhibitors of firefly (Photinus pyralis) luciferase; P08659; purified P. pyralis luciferase, luminescence, biochemical; Potency, µM (titrated, usually from 115 µM), actives largely listed as inhibitors; hit rate 2.5% among 76,000; AID 1347043; also: nearly all actives have a fitted effect of over 65% in size
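Inhibitors were tested against purified firefly luciferase in a biochemical, low-substrate format (both substrates at 10uM) and luminescence measured with a CCD imager.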
NIH3T3 tox: kills NIH 3T3 cells; Potency, µM (top dose mostly 96.7 µM), without a hit: at the highest dose activity change, negative = cytotoxicity, actives largely listed as inhibitors; NIH 3T3 viability, CellTiter-Glo ATP luminescence, 48-72 h; hit rate 4.3% among 94,000; also: nearly all actives have a fitted effect of over 55% in size
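First NIH 3T3 cells are plated at 400 cells/well; next compound is pinned in; then plates incubate 48 or 72 hr at 37 °C; finally CellTiter-Glo is added and luminescence read after 10 min.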
HEK cytotox: HEK 293 cell cytotoxicity; HEK 293 viability, ATP luminescence (CellTiter-Glo), 48-72 h; Potency, µM (highest dose often 115 µM), inactives show top-dose activity change, negative = cytotoxicity, actives largely listed as inhibitors; hit rate 6.6% among 94,000; also: nearly all actives have a fitted effect of over 60% in size
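Luminescence from cellular ATP, measured with CellTiter-Glo, indicates HEK 293 viability. Cells plated at 250 cells/well are treated with compound for 48 or 72 hr at 37 degree Celsius before reagent addition.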
GPT2 inhibitor: blocks human glutamate pyruvate transaminase 2; Q8TD30; Recombinant GPT2, coupled pyruvate oxidase/HRP Amplex Red fluorescence; Potency, µM (series often up to 57.7 µM), for the others: at the highest dose activity change, negative = inhibition, most hits filed as inhibitors; hit rate 0.25% among 100,000; AID 1671188; also: nearly all actives have a fitted effect of over 60% in size
Target sequence (Q8TD30 whole entry, looked up): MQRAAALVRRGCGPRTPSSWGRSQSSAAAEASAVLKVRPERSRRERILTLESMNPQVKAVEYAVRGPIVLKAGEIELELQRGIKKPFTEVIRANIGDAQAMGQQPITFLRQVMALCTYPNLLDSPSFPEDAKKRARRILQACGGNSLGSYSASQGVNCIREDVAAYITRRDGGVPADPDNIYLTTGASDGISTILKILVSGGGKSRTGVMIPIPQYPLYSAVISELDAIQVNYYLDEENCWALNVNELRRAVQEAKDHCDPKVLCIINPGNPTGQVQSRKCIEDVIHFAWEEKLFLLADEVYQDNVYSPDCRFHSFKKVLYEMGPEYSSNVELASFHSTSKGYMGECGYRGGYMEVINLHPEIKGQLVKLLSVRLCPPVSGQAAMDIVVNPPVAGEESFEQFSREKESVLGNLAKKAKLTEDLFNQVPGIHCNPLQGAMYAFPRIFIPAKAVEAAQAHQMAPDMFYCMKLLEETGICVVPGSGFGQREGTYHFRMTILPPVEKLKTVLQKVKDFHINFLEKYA
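Fluorescence read-out: pyruvate from GPT2 turnover coupled to pyruvate oxidase, HRP and Amplex Red (0.2mM ThPP, 0.2U/mL PO and HRP, 50uM Amplex final). Substrates 250uM a-KG, 2mM L-alanine; enzyme 10ng/uL; 30 min RT.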
hNpr1 antagonist: blocks ANP-stimulated signaling of human Npr1 receptor; hit rate 1.6% among 76,000; Potency, µM (titrated, usually from 46.3 µM), for the others: at the top dose activity change, negative = inhibition, actives largely listed as inhibitors; P16066; AID 1347048; HEK293 hNpr1 GloSensor cGMP, ANP-stimulated luminescence; calls by dose curve; also: nearly all actives have a fitted effect of over 60% in size
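HEK293 cells stably expressing human Npr1 and cGMP GloSensor pGS-40F, loaded 2 h with 2% GloSensor reagent, given compound 30 min at room temperature. Luminescence read before and 20 min after 0.1 nM hNppA.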
Numbers without * were called inactive; i = inactive; ? = inconclusive; . = not tested or not shown; ! = a repeat was not active; [ ] = remark or other dose. Compounds with a hit are over-represented: about 10% of the library has one in this group of screens. Unless noted, calls follow the shape of the dose curve; as a rule, active = well fitted curve in the direction sought with a large enough effect; inconclusive = small, poorly fitted or top-dose-only effect, or another doubt; inactive = no such curve, though single readings can be large; an effect the other way counts as inactive or inconclusive. % is scaled to controls: 0 for no effect and ±100 for the full control effect; potency is read from the fitted curve at half-maximal effect.

SMILES	FLuc inh	NIH3T3 tox	HEK cytotox	GPT2 inhibitor	hNpr1 antagonist
C=CCOC(=O)C1=C(C)N=C2SC=C(CC(=O)N3CCCC3)N2C1c1cccc(OC)c1OC (centres undefined)	i	-2%	-9%	1%	-24%
CCCCCN(CCC(=O)NCCC(C)C)C(=O)c1cc(C)oc1C	i	?	28µM*	?	-23%
CCNC(=O)N1CC(N2C(=O)c3c(c(C)nn3-c3ccccc3)C2C2CC2)C1 (centres undefined)	.	-27%	?	.	.
O=C(c1cccc(Cl)c1)N1CCN(Cc2ccccc2-c2ccccc2F)CC1	.	45µM*	?	i	.
CN1CCC(N[C@H]2C[C@@H](Cc3cc(C(C)(C)C)on3)C2(C)C)CC1	i	50µM*	28µM*	-8%[88.5 µM]	2%[70.6 µM]
CC(C)(O)C#Cc1ccc(C(=O)N2CCOCC2CC(=O)O)o1 (centres undefined)	i	2%	-10%	-4%	-1%
Cc1ccc(C2(O)CCN(C(=O)[C@@H](N)Cc3cnc[nH]3)CC2)nc1	i	-8%	-15%	-8%[11.5 µM]	1%
CC1CCC(NC(=O)C2CCN(c3cc(C(F)(F)F)ncn3)CC2)CC1 (centres undefined)	?	?	?	i	2.2µM*
CN1CC(=O)N(c2ccc(Cl)cc2)Cc2c(NCCCc3ccccc3)ncnc21	40µM*	32µM*	?	i	-21%
CCC(CC)C(=O)NCc1cccnc1Oc1cccc(C(F)(F)F)c1	i	-24%	?	i	1%
CC(C)C1=NOC2(CCN(C3COC3)CC2)C1	.	i	i	i	.
CC1(C(=O)NCCCn2ccnc2)CCc2cnc(NCc3ccccc3)nc21 (centres undefined)	i	32µM*	-21%[172 µM]	i	4%[70.6 µM]
Cc1ccc(C(=O)N2CCCN(c3cc(-c4ccc(C)c(C)c4)[nH]n3)CC2)cc1C	i	?	35µM*	?	-11%
O=C(NC1CCN(Cc2cccc(-c3cccs3)c2)CC1)c1ccc(Cl)nc1	.	?	?	-3%	.
Cc1c(-c2ccccc2)[nH]c2c(CNC(=O)c3ccc(=O)n(C)n3)cc(Cl)cc12	?	?	28µM*	-33%	11µM*
O=C(c1ccc2c(c1)OCO2)N1CCC2(CC1)COc1ccccc1NC2=O	i	-26%	?	4%	0%
Cn1cc(CN2C[C@H](C(=O)Nc3cccc(F)c3)C[C@@H]2c2cccc(C(F)(F)F)c2)cn1	i	?	?	3%	-5%
Cc1ccc(NC(=O)Cn2ccn3nc4c(c3c2=O)CCCCC4)c(C)c1	?	-26%	-15%	4%	-2%
COc1ccc(C(=O)N2CCC(c3nn(C)c(=O)n3Cc3ccccc3)CC2)cc1F	.	-22%	2%	-7%	.
CC(C)NC(=O)c1coc(COc2ccc3c(c2)C(c2cccc(F)c2)N(C(=O)C2CC2)CC3)n1 (centres undefined)	i	22µM*	?	i	-13%
Cc1ccc(-c2nnc([C@H]3CCN(Cc4ncc[nH]4)C3)o2)cc1	i	i	4%[172 µM]	4%[88.5 µM]	1%[70.6 µM]
COc1ccc(-c2cc(-c3ccc4cn[nH]c4c3)cn3cncc23)cn1	?	45µM*	?	-9%[88.5 µM]	-17%[70.6 µM]
Cc1cc(C(=O)N2CCCCC2)c2c(C3CCCNC3)noc2n1 (centres undefined)	.	-4%	-7%	i	.
COc1ccc(-c2cc(C(=O)N3CCOC(c4ccc(F)cc4)C3)[nH]n2)cc1 (centres undefined)	i	?	?	-8%	-27%
Cn1ncc2c(C(=O)NC3CC3)cc(-c3cccnc3)nc21	.	40µM*!	63µM*!	5%[88.5 µM]	.
SMILES	FLuc inh	NIH3T3 tox	HEK cytotox	GPT2 inhibitor	hNpr1 antagonist
CCCNC(=O)c1cc2c(=O)[nH]c(-c3ccccc3)cn2n1	i	-27%	?	i	-25%
Cc1nc2c(c(-c3ccc(O)cc3)n1)CN(Cc1ccc(C(F)(F)F)cc1)CCC2	i	?	32µM*	-6%	?
Cc1cc2cc(-c3c(C)noc3C)nc(NC3CCN(C)CC3)c2o1	i	35µM*	100µM*	1%[88.5 µM]	4%[70.6 µM]
CCCCc1nn(CC(=O)NCC2Cc3ccccc3CN2C)c(=O)n1CC (centres undefined)	i	-2%	i	1%[11.5 µM]	0%
CC(C)c1ccc(NC(=O)c2ccc3c(c2)N(C)C2CCCN2C3=O)cc1 (centres undefined)	16µM*	?	45µM*	i	-15%
CCC(C)C(=O)N1CCc2[nH]nc(C(=O)NCCCc3ccccc3)c2C1 (centres undefined)	i	?	11µM*	i	0%
CC(NC(=O)c1cc2n(n1)CC(c1ccc(Cl)cc1)OC2)c1ccccc1 (centres undefined)	i	?	?	5%	1%
CC(=O)NC1CCCc2c1[nH]c1ccc(F)cc21 (centres undefined)	i	-12%	?	i	-1%
C[C@H]1[C@@H]2[C@@H](O)C([C@H](C)C(=O)N3CCCCC3)CC[C@@]2(C)CC[C@@H]1NC(=O)c1ccccn1 (some centres undefined)	i	-28%	-9%	?	-4%
CC(C)(C)CC(=O)N1CCN2C(=O)c3cc(-c4ccccc4)ccc3NC(=O)[C@H]2C1	i	?	100µM*	5%[88.5 µM]	-1%[70.6 µM]
O=C(c1ccccc1)N1CCC(c2nn(-c3ccc(Cl)cc3)c(=O)[nH]2)CC1	i	?	?	?	1%
O=C(c1ccccc1)N1CCC2(C1)C(=O)N(CCc1ccccc1)c1ccccc12 (centres undefined)	i	?	35µM*!	i	-11%
C=CCn1cc2c3c(cccc31)[C@H](CC(C)C)N[C@H](C(=O)NCCCN1CCCC1=O)C2	i	?	40µM*	?	1%
O=C(c1ccccc1F)N1CCC2(CC1)CC(=O)N(c1ccccc1)c1ccccc1O2	i	?	79µM*	-2%	21%
CC(C)c1cccc(NC(=O)c2ccc3c(c2)N(C)C2CCCCN2C3=O)c1 (centres undefined)	i	?	28µM*	i	-6%
CN(Cc1cccnc1)Cc1nc(C2(O)CCN(Cc3ccccc3C(F)(F)F)CC2)cs1	i	?	45µM*	i	-21%
COC(=O)c1ccc(CN2C(=O)[C@@H]3C[C@@H](O)CN3C3(CN(Cc4ccc(OC)c5ccccc45)C3)C2=O)cc1	i	79µM*	?	-11%	-9%
COc1ccc(Cn2c(C3CCN(C(=O)Cc4cccc(F)c4)CC3)n[nH]c2=O)cc1	i	-3%	1%	i	-1%
O=C(NC1CCN(c2cc(-c3ccccc3)[nH]n2)CC1)c1cc(F)ccc1Cl	i	?	?	-18%	-5%
